According to PubChem BioAssay (NCATS):
Unmarked numbers belong to inactive results. How the calls were made is not given here.

test system: HIV-1 nucleocapsid protein NCp7 (binding to TG oligonucleotide); experiment: HIV Nucleocapsid (AID 346); conditions: HIV-1 NC / fluorescein-TGTGTGTG probe, fluorescence polarization;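 further: potency is for inhibitors that block NC binding and lower polarization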
Outline: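 Fluorescence polarization binding of 100 nM HIV-1 NC to 10 nM fluorescein-labelled TG4xF oligonucleotide. Buffer was Hepes pH 7.5 with 250mM NaCl, 1uM ZnCl2, TCEP and 2-mercaptoethanol. Compounds were incubated 1 hr at room temperature before the read.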
Potency means the concentration at half of the fitted maximal effect.

| Structure (SMILES) | Potency [µM] |
| --- | --- |
| c1ccc2c(NCCN3CCOCC3)nc(-c3ccc4c(c3)OCO4)nc2c1 | > 20 |
| COCCn1c(=O)c(-c2ccc(Cl)cc2)nc2cnc(OCc3ccccc3)nc21 | > 20 |
| Cc1nc2cncnc2n(Cc2ccc(F)cc2)c1=O | > 20 |
| COc1ncc2nc(-c3ccccc3)c(=O)n(C)c2n1 | > 20 |
| COc1cccc(Cn2c(=O)c(-c3ccc(Cl)cc3)nc3cncnc32)c1 | > 20 |
| COc1ccc(-n2c(=O)c(C)nc3cncnc32)cc1 | > 20 |
| COc1ccccc1CCn1c(=O)c(-c2ccccc2)nc2cncnc21 | > 20 |
| COc1ccc(Oc2ncc3nc(-c4cccs4)c(=O)n(CCC#N)c3n2)cc1 | > 20 |
| Cc1cccc(CNc2ncncc2-c2ccccc2C)c1 | > 20 |
| COc1ccc(CNc2ncnc3ccc(-c4ccc(C(=O)N(C)C)cc4)cc23)c(OC)c1 | > 20 |
| O=c1c(CCc2ccccc2)nc2cnc(N3CCNCC3)nc2n1C1CC1 | > 20 |
| O=C(Nc1ccccc1)N1CC2(CCN(S(=O)(=O)c3ccccc3)CC2)C1 | > 20 |
| COc1ccc(NC(=O)N2CC3(CCN(C(=O)c4cccc(F)c4)CC3)C2)cc1 | > 20 |
| c1ccc(Nc2ncncc2-c2ccc3c(c2)OCO3)cc1 | > 20 |
| CN(C)c1ccc(-c2ccc3ncnc(-n4ccnc4)c3c2)cc1 | > 20 |
| Cc1noc(C)c1C(=O)N1CCC2(CC1)CCN(c1cccc(-c3ccccc3)c1)CC2 | > 20 |
| COc1ccc(Oc2ncc3ncc(=O)n(Cc4cccs4)c3n2)cc1 | > 20 |
| CN(C)c1ncc2nc(-c3cc(F)cc(F)c3)c(=O)n(Cc3ccc(F)cc3)c2n1 | > 20 |
| O=C(Nc1ccccc1)N1CCCC2(CCN(C(=O)c3cnccn3)CC2)C1 | > 20 |
| Cc1noc(C)c1-c1cc(N2CCNCC2)ncn1 | > 20 |

| Structure (SMILES) | Potency [µM] |
| --- | --- |
| CCNc1ncc2nc(-c3cccs3)c(=O)n(CCc3ccccc3)c2n1 | > 20 |
| COCCn1c(=O)cnc2cnc(N3CCNCC3)nc21 | > 20 |
| COc1ccc(C(=O)N2CCC[C@@]3(CCN(c4ccccc4)C3)C2)cc1 | > 20 |
| O=S(=O)(c1ccccc1)N1CCC[C@@]2(CCN(Cc3nccs3)C2)C1 | > 20 |
| COc1ccccc1-c1nccc(NCc2cccnc2)n1 | > 20 |
| O=c1c(-c2cccc(F)c2)nc2cncnc2n1-c1ccccc1 | > 20 |
| COc1ccc(-n2c(=O)c(CCc3ccccc3)nc3cnc(OC)nc32)cc1 | > 20 |
| O=C(c1ccncc1)N1CCC2(CCN(Cc3ccncc3)CC2)CC1 | > 20 |
| Cn1c(=O)c(CCc2ccccc2)nc2cncnc21 | > 20 |
| CNc1ncnc2ccc(-c3cccc(OC)c3)cc12 | > 20 |
| COc1ccc(-c2nc3cnc(N(C)C)nc3n(C[C@H]3CCCO3)c2=O)cc1 | > 20 |
| COc1ccc(NC(=O)N2CC[C@@]3(CCCN(C(=O)c4cnccn4)C3)C2)cc1 | > 20 |
| COc1cccc(-c2ccc3ncnc(NCc4ccccc4OC)c3c2)c1 | > 20 |
| CN(Cc1ccco1)c1ncnc2ccc(-c3cccnc3)cc12 | > 20 |
| Cn1c(=O)c(-c2ccc(F)cc2)nc2cncnc21 | > 20 |
| COc1ccc(Oc2ncc3nc(C)c(=O)n(-c4ccc(OC)cc4)c3n2)cc1 | > 20 |
| FC(F)(F)c1ccccc1-c1nccc(-n2ccnc2)n1 | > 20 |
| COCCNc1ncncc1-c1ccccc1OC | > 20 |
| CN(C)c1ccc(-c2nc(N3CCNCC3)c3ccccc3n2)cc1 | > 20 |
| COc1ccc(-c2nc3cnc(OC)nc3n(Cc3ccc(F)cc3)c2=O)cc1 | > 20 |
